Test [1] is described as follows: qHTS of pediatric cancer cell lines to identify multiple opportunities for drug repurposing: Primary screen for Saos-2 cells (AID 1347097). Further: nearly all actives have a fitted effect of over 40% in size. Further: potency means the concentration at half of the fitted maximal effect. A digest of the protocol:
(§1)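 Readout: CellTiter-Glo luminescence, 48 h treatment. Controls DMSO (neutral) and bortezomib 2.3 µM final (positive). Potency and efficacy taken from primary-screen concentration-response curves.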

Test [2] is described as follows: qHTS of pediatric cancer cell lines to identify multiple opportunities for drug repurposing: Primary screen for SK-N-SH cells (AID 1347098). Further: nearly all actives have a fitted effect of over 65% in size. Further: potency means the concentration at half of the fitted maximal effect. A digest of the protocol:
(§2)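 Cells (500-1,000/well) rested 5 h, then received compounds for 48 h; metabolically active cells were measured by CellTiter-Glo luminescence. Final concentrations spanned up to 46 µM (MIPE, 11-point) or 0.59 nM-46 µM (NPC, 8-point) in primary screens, 11-point in follow-ups.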
For orientation: In qHTS, concentration-response curves come from the screen itself.

Test [3] can be described thus: qHTS of pediatric cancer cell lines to identify multiple opportunities for drug repurposing: Primary screen for NB1643 cells (AID 1347099). Further: nearly all actives have a fitted effect of over 50% in size. Further: potency means the concentration at half of the fitted maximal effect. The gist of the method:
as §1

Test [4] is described as follows: qHTS of pediatric cancer cell lines to identify multiple opportunities for drug repurposing: Primary screen for LAN-5 cells (AID 1347100). A digest of the protocol: (§3)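 Cells (500-1,000/well) in growth media were settled 5 h at 37 degrees C, then given compounds for 48 h. Viability was read as CellTiter-Glo luminescence. Primary runs used MIPE at 11 points (0.78 nM-46 µM) and NPC at 8 points (0.59 nM-46 µM); follow-ups used 11 points.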

Test [5] is described as follows: qHTS of pediatric cancer cell lines to identify multiple opportunities for drug repurposing: Primary screen for BT-12 cells (AID 1347101). Further: nearly all actives have a fitted effect of over 25% in size. Further: potency means the concentration at half of the fitted maximal effect. The gist of the method:
as §2

Test [6] is described as follows: qHTS of pediatric cancer cell lines to identify multiple opportunities for drug repurposing: Primary screen for Rh18 cells (AID 1347102). Further: nearly all actives have a fitted effect of over 65% in size. A digest of the protocol:
as §3

The nature of test [7]: qHTS of pediatric cancer cell lines to identify multiple opportunities for drug repurposing: Primary screen for RD cells (AID 1347104). Further: nearly all actives have a fitted effect of over 55% in size. Further: potency means the concentration at half of the fitted maximal effect. A digest of the protocol:
as §1

Test [8] is described as follows: qHTS of pediatric cancer cell lines to identify multiple opportunities for drug repurposing: Primary screen for MG 63 (6-TG R) cells (AID 1347105). Further: nearly all actives have a fitted effect of over 50% in size. Further: potency means the concentration at half of the fitted maximal effect. The gist of the method: as §1
Test [9] in a line: qHTS of pediatric cancer cell lines to identify multiple opportunities for drug repurposing: Primary screen for control Hh wild type fibroblast cells (AID 1347106).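 Further: series mostly up to about 46 µM; a drop in luminescence marks cytotoxicity and a rise apparent proliferation; nearly all actives have a fitted effect of over 55% in size.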 A digest of the protocol:
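Viability after 48 h compound treatment at 37C, 500-1,000 cells/well, read as ATP luminescence with CellTiter-Glo. Primary screens used 11-point (MIPE, 0.78 nM-46 µM) or 8-point (NPC, 0.59 nM-46 µM) final concentrations; follow-up screens used 11-point dilutions.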

A short description of test [10]: qHTS of pediatric cancer cell lines to identify multiple opportunities for drug repurposing: Primary screen for Rh30 cells (AID 1347107). Further: series mostly up to about 46 µM; nearly all actives have a fitted effect of over 75% in size. A digest of the protocol: as §3
Test [11] is described as follows: qHTS of pediatric cancer cell lines to identify multiple opportunities for drug repurposing: Primary screen for Rh41 cells (AID 1347108).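 Further: series mostly up to about 46 µM; luminescence drop marks cytotoxic hits; nearly all actives have a fitted effect of over 70% in size.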 The gist of the method: as §1
A short description of test [12]: qHTS of pediatric cancer cell lines to identify multiple opportunities for drug repurposing: Primary screen for OHS-50 cells (AID 1347103). Further: nearly all actives have a fitted effect of over 40% in size. Further: potency means the concentration at half of the fitted maximal effect. The gist of the method:
as §2

Test [13] is described as follows: qHTS of pediatric cancer cell lines to identify multiple opportunities for drug repurposing: Confirmatory screen for SK-N-MC cells (AID 1347111).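 Further: potency means the concentration at half of the fitted maximal effect; cells exposed to compound for 48 h before the readout; nearly all actives have a fitted effect of over 70% in size.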 A digest of the protocol:
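Metabolically active cells were quantified by ATP-dependent luminescence (CellTiter-Glo, 15 min at room temperature) following 48 h treatment. Cells had been plated at 500-1,000 per well and settled for 5 h beforehand.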

A short description of test [14]: qHTS of pediatric cancer cell lines to identify multiple opportunities for drug repurposing: Confirmatory screen for NB-EBc1 cells (AID 1347115).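 Further: cells exposed to compound for 48 h before the viability read; nearly all actives have a fitted effect of over 45% in size.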 A digest of the protocol: as §3
Test [15] in a line: qHTS of pediatric cancer cell lines to identify multiple opportunities for drug repurposing: Confirmatory screen for SJ-GBM2 cells (AID 1347116). Further: nearly all actives have a fitted effect of over 60% in size. Further: potency means the concentration at half of the fitted maximal effect. The gist of the method: (§4)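 Viability measured as metabolically active cells via CellTiter-Glo luminescence following 48 hours of compound exposure, 11-point dilutions in confirmatory testing. 500-1,000 cells/well plated 5 hours before dosing; controls were DMSO and 2.3 µM bortezomib.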

The nature of test [16]: qHTS of pediatric cancer cell lines to identify multiple opportunities for drug repurposing: Confirmatory screen for MG 63 (6-TG R) cells (AID 1347119). Further: nearly all actives have a fitted effect of over 55% in size. Further: potency means the concentration at half of the fitted maximal effect. A digest of the protocol:
as §3

Test [17] is described as follows: qHTS of pediatric cancer cell lines to identify multiple opportunities for drug repurposing: Confirmatory screen for A673 cells (AID 1347110).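 Further: cells exposed to compound for 48 h before the viability read; nearly all actives have a fitted effect of over 65% in size.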 Further: potency means the concentration at half of the fitted maximal effect. A digest of the protocol:
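A673 cells seeded at 500-1,000 cells/well, rested 5 h, then dosed; primary MIPE 11-point (0.78 nM to 46 µM), NPC (0.59 nM to 46 µM); confirmatory 11-point. CellTiter-Glo luminescence after 48 h.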

The nature of test [18]: qHTS of pediatric cancer cell lines to identify multiple opportunities for drug repurposing: Confirmatory screen for DAOY cells (AID 1347114). Further: nearly all actives have a fitted effect of over 65% in size. Further: potency means the concentration at half of the fitted maximal effect. A digest of the protocol:
as §4

The nature of test [19]: qHTS of pediatric cancer cell lines to identify multiple opportunities for drug repurposing: Confirmatory screen for BT-37 cells (AID 1347117). Further: nearly all actives have a fitted effect of over 55% in size. Further: potency means the concentration at half of the fitted maximal effect. The gist of the method: as §3
Test [20] can be described thus: qHTS of pediatric cancer cell lines to identify multiple opportunities for drug repurposing: Confirmatory screen for LAN-5 cells (AID 1347113). Further: nearly all actives have a fitted effect of over 65% in size. Further: potency means the concentration at half of the fitted maximal effect. A digest of the protocol: as §3

Results filed as inconclusive are left out. Activity calls are given as the source filed them. The call rests on the fitted dose curve; in most records, active means well fitted curve in the direction sought with a large enough effect; inconclusive means small, poorly fitted or top-dose-only effect, or another doubt; inactive means no such curve, though single readings can be large; an effect the other way counts as inactive or inconclusive. Numbered stars: 1 amine (or outer) side, 2 acyl side, 3 side chain; on linkers, the order of the positions; unused ones are H or OH. Bridge positions count the residues as written; N and C are the ends. Square brackets hold non-standard residues; d marks the D form. Peptide text beside a SMILES is read from it. I, II: the chains in the order shown. Actinocin(9to1) = Cc1c2oc3c(C)ccc(C(=O)[*:1])c3nc-2c(C(=O)[*:2])c(N)c1=O; NMeV = CN[C@H](C(=O)O)C(C)C; Sar = CNCC(=O)O

In the case of `CC[N+](CC)(CCNC(=O)C(=O)NCC[N+](CC)(CC)Cc1ccccc1Cl)Cc1ccccc1Cl`, the Potency entry in [1], in test [2], in [3], in test [4], in [5] and in [6] was “inactive” in each case. Also, the Potency entry in test [7], in test [8], in test [9], in [10] and in test [11] was “inactive” in each case.

Take `COC(=O)[C@@H]1CC2=CC(=O)CC[C@]2(C)[C@@]23O[C@@H]2C[C@@]2(C)[C@@H](CC[C@@]24CCC(=O)O4)[C@H]13`: the Potency result in test [1], in test [2], in test [3], in test [4], in test [5] and in test [6] was “inactive” each time. In addition, the Potency result in test [7], in test [9], in [10] and in [11] was “inactive” in each case.

Take `Cc1ccc(Nc2c(F)cccc2Cl)c(CC(=O)O)c1`: the Potency result in test [1], in test [2], in [3], in test [4], in test [5] and in test [6] was “inactive” throughout. Moreover, the Potency result in [7], in test [8], in [9], in test [10] and in test [11] was “inactive” each time.

As for `CCOC(=O)/C=C(C)/C=C/C=C(C)/C=C/c1c(C)cc(OC)c(C)c1C`, the Potency entry in test [1], in test [2], in test [3], in test [4], in [6] and in test [7] was “inactive” in each case. For the same molecule, the Potency result in test [9], in test [10] and in [11] was “inactive” throughout. Also, the Potency in [12] is 24600 nM (active).

On to `CCN1CCCC1=O`, for which the Potency result in test [1], in test [2], in test [3], in test [4], in [5] and in test [6] was “inactive” each time. The Potency result in [7], in test [8], in test [9] and in [11] was “inactive” throughout.

Regarding `O=C(CCCN1CCC(O)(c2ccc(Br)cc2)CC1)c1ccc(F)cc1`, the Potency entry in test [1], in test [2], in [4], in test [5], in test [7] and in test [8] was “inactive” throughout. Further, the Potency result in [9], in test [10], in test [11], in test [14], in [15] and in test [16] was “inactive” throughout. Besides, the results for the Potency in [3] and in test [13] were 23.7 nM (active) and 2610 nM (active), respectively.

For the molecule `C[C@H](O)C(=O)Nc1c(I)c(C(=O)NC(CO)CO)c(I)c(C(=O)NC(CO)CO)c1I`, the Potency entry in [1], in test [2], in test [3], in test [4], in [5] and in test [6] was “inactive” throughout. The Potency result in [7], in [9], in test [10] and in test [11] was “inactive” each time.

Take `O=C(COc1ccc(Cl)cc1)N1CCN(Cc2ccc3c(c2)OCO3)CC1`: the Potency result in test [1], in test [2], in test [3], in test [4], in test [6] and in test [7] was “inactive” in each case. The Potency entry in test [8], in [9], in test [10] and in [11] was “inactive” each time.

Regarding `CC(C)COC(=O)c1ccc(N)cc1`, the Potency entry in test [1], in test [3], in test [4], in test [5], in test [6] and in [12] was “inactive” in each case. In addition, the Potency result in [7], in [8], in [9], in [10] and in test [11] was “inactive” in each case.

For the molecule `CC1(C)O[C@@H]2C[C@H]3[C@@H]4CCC5=CC(=O)CC[C@]5(C)[C@@]4(F)[C@@H](O)C[C@]3(C)[C@]2(C(=O)CCl)O1`, the Potency entry in test [1], in test [2], in test [3], in test [4], in [6] and in [7] was “inactive” each time. In addition, the Potency entry in test [8], in [9], in test [10], in test [11], in test [17] and in test [18] was “inactive” in each case. The Potency result in [14], in test [15] and in test [19] was “inactive” each time.

Turning to `CC(=O)N(O)CCCCCNC(=O)CCC(=O)N(O)CCCCCNC(=O)CCC(=O)N(O)CCCCCN`, the Potency entry in test [1] is “inactive”. Besides, the Potency was 5450 nM (active) in test [2] and 12300 nM (active) in test [5].

Take `Cc1c2oc3c(C)ccc(C(=O)N[C@@H]4C(=O)N[C@H](C(C)C)C(=O)N5CCC[C@H]5C(=O)N(C)CC(=O)N(C)[C@@H](C(C)C)C(=O)O[C@@H]4C)c3nc-2c(C(=O)N[C@@H]2C(=O)N[C@H](C(C)C)C(=O)N3CCC[C@H]3C(=O)N(C)CC(=O)N(C)[C@@H](C(C)C)C(=O)O[C@@H]2C)c(N)c1=O` (I: T[dV]P[Sar][NMeV] / II: T[dV]P[Sar][NMeV]; ester I:1-I:C, II:1-II:C; linker I:N-II:N via Actinocin(9to1)): the Potency in test [1] was 84.1 nM (active); in [2] it was 3.4 nM (active); in test [5], 6.9 nM (active); in test [7], 13.3 nM (active); in [8] it was 33.5 nM (active); in [17], 13.1 nM (active). Also, the Potency in [13] was 5.2 nM (active); in test [20], 2.3 nM (active); in [18], 26.1 nM (active); in test [15] it was 26.1 nM (active); in test [19] it was 2.3 nM (active); in test [16] it was 32.9 nM (active). The Potency result in [4] and in test [14] was “inactive” throughout.

In the case of `CC(=O)OCC(=O)[C@@]1(OC(C)=O)[C@@H](C)C[C@H]2[C@@H]3C[C@H](F)C4=CC(=O)C=C[C@]4(C)[C@@]3(F)[C@@H](O)C[C@@]21C`, the Potency entry in test [1], in test [2], in test [4], in [5], in test [6] and in [7] was “inactive” each time. The Potency entry in [9], in test [11], in [17], in test [20], in [14] and in test [15] was “inactive” each time.
